Results published in the supplement of paper PMC3334620.
Whole data set: some 33,000 sequences, median “E-score (-0.5 to 0.5)” near -0.016, cut for the highest 2% near 0.3. The full list was thinned out, with the highest values kept by preference.

Molecular target: T1, Yer184c (UniProt P39961)
T1 sequence: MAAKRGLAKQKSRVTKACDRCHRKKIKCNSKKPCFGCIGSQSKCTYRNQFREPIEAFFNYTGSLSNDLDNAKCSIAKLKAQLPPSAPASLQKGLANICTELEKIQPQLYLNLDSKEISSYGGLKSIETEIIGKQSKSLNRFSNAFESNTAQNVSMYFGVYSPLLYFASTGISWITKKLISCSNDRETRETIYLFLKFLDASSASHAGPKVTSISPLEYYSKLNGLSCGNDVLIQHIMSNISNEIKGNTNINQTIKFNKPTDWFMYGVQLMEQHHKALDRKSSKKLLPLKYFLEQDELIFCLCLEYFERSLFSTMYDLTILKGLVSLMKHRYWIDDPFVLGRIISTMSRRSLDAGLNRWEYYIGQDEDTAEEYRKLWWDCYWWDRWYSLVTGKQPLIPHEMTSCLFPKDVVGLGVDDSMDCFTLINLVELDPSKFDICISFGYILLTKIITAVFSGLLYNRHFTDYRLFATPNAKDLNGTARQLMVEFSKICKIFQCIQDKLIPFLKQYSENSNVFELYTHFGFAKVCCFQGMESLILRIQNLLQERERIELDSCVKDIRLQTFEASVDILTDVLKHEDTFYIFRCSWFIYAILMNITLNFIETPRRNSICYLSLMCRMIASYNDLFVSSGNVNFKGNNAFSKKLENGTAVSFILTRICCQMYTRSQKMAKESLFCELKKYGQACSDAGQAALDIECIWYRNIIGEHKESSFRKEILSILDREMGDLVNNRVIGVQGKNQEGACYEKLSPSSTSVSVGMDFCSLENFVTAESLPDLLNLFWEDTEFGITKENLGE
Experiment: PBM E-score (8-mer binding enrichment) (E-score (-0.5 to 0.5)); higher = stronger / more preferred TF binding
Conditions: protein concentration: 100 nM; construct: GST-full length
Procedure: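 Universal 'all 10-mer' protein binding microarrays (Agilent AMADID 015681) probed with GST-tagged S. cerevisiae TFs (full-length or DBD) made by in vitro transcription/translation (PURExpress), about 100-200 nM. Bound TF was detected with fluorescent anti-GST. Each ungapped 8-mer (which stands for itself and its reverse complement) is scored by the PBM enrichment score (E-score), a modified Wilcoxon-Mann-Whitney statistic from -0.5 to +0.5, computed with the Universal PBM Analysis Suite. Scale: above 0.35 generally sequence-specific binding.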

| Sequence | PBM E-score |
| --- | --- |
| CCAGGGTA | -0.174 |
| AATCGGAT | 0.327 |
| GACCGAAA | 0.265 |
| CTGGAATC | -0.192 |
| CGAGACGA | -0.0371 |
| AGTGCTTG | -0.109 |
| AAGCGACA | -0.0772 |
| GTCGGCAC | 0.1 |
| CGATGTGC | -0.101 |
| CAAGCCTC | -0.237 |
| ACTTCCGC | 0.166 |
| AGGCGATA | -0.12 |
| GGCCGATA | 0.264 |
| AAAGATAT | 0.0801 |
| AGGGGCTC | -0.341 |
| CCTAAAAA | 0.105 |
| CGGAAAAG | 0.248 |
| GCCGAGCA | 0.186 |
| CGGTGCGA | 0.00174 |
| ATCACAAT | 0.0634 |
| TACGCTAA | 0.0349 |
| GGGAAAAC | -0.00619 |
| AACCTCTT | 0.178 |
| AACCGGAG | 0.358 |
| CTGAGTGA | 0.24 |

| Sequence | PBM E-score |
| --- | --- |
| CACGGATG | 0.108 |
| AACGCCGG | 0.317 |
| CATCCGCA | 0.108 |
| CCGGTAGA | 0.264 |
| GCCCATCC | -0.224 |
| ATGCATTA | 0.0989 |
| CCGGAACG | 0.329 |
| TCGCACAA | -0.0958 |
| GCTATAAC | -0.00042 |
| AGACGGAA | 0.277 |
| CCTGCATA | -0.105 |
| AAAACTGC | 0.0178 |
| CTAATAAA | 0.0623 |
| AACCGAAA | 0.345 |
| TACGGAAA | 0.362 |
| ATCATTAG | 0.037 |
| GTCTCATA | -0.0146 |
| ACGGATAA | 0.299 |
| ACGTTGCT | -0.0994 |
| AACAACGA | 0.112 |
| CACTTTCC | 0.021 |
| CCGGACCG | 0.353 |
| ACCGGTAA | 0.217 |
| CCAACGGA | 0.101 |
| AGAAAACT | 0.0223 |

| Sequence | PBM E-score |
| --- | --- |
| AATACCGG | 0.336 |
| AGCTCGGA | 0.159 |
| GCGCGGCA | 0.158 |
| CGGGCCGA | 0.308 |
| AACAATAC | 0.0929 |
| CACCATCC | -0.292 |
| CGCAAGTA | 0.0344 |
| GCGCTTTA | 0.0325 |
| CTATTAAA | 0.21 |
| GTCTCAAC | -0.0423 |
| ATACCGAC | 0.0349 |
| ATGACGGA | 0.198 |
| ATACGGAC | 0.117 |
| AACGGAGC | -0.0449 |
| CGATATTC | 0.155 |
| CGGAGATA | 0.406 |
| CCAATCGC | -0.072 |
| AGAAATTA | 0.354 |
| AGATTAGG | -0.068 |
| AATCCGCA | 0.101 |
| CTAGGCAC | -0.14 |
| AAATATAA | 0.327 |
| CAATTCCG | 0.315 |
| AACGGACT | 0.14 |
| CACCAACA | -0.23 |

| Sequence | PBM E-score |
| --- | --- |
| GAAAACCA | -0.0101 |
| GGATTCCC | -0.173 |
| AAATTATA | 0.205 |
| CAGCGTTA | -0.141 |
| ATGTGTCG | -0.0246 |
| AGCTCCGG | 0.313 |
| GCGGCACC | 0.23 |
| AGTTGACA | 0.0221 |
| CCCGGCAG | 0.131 |
| CCCGGCCG | 0.371 |
| CTGGGCGA | -0.206 |
| CCCGGACG | -0.0945 |
| ATTCTCGA | 0.0246 |
| AGAGTAAC | 0.0419 |
| ATTGAGCG | -0.0456 |
| ATCAAGTC | -0.0287 |
| TCATCCGA | 0.34 |
| AGACCTAT | 0.0227 |
| AACAAGAC | 0.105 |
| GGACTGCC | -0.102 |
| AGTAATAG | -0.00505 |
| AGCCACTA | -0.112 |
| AACAATAA | 0.255 |
| ACGGTAAG | -0.00751 |
| GGGTTAGA | -0.134 |

| Sequence | PBM E-score |
| --- | --- |
| ACGGTCCG | 0.161 |
| AAGCGCTC | 0.0112 |
| CAGTCCCA | -0.171 |
| CCGGGACC | 0.342 |
| ACGGCTGA | 0.0623 |
| GTACTACA | 0.0564 |
| CACTAGTA | -0.0824 |
| ATTTCCCG | 0.328 |
| AGGAGATA | -0.134 |
| ACGTCAAG | -0.124 |
| CCATTAAG | -0.0869 |
| AACGGATC | 0.306 |
| ACTAACGA | 0.00902 |
| CGGGCCGC | 0.137 |
| GAGCCGAA | 0.372 |
| AAAATTAA | 0.168 |
| AACGGACC | 0.185 |
| AAGGCGTG | -0.149 |
| ACGAAGAA | 0.258 |
| AATATCAT | 0.142 |
| ATAGAATC | 0.128 |
| CAAAGGGA | -0.166 |
| AACTTACG | 0.0113 |
| ATCTCGGC | 0.37 |
| CGCGGGGA | 0.125 |

| Sequence | PBM E-score |
| --- | --- |
| TCGGAAAA | 0.382 |
| TCACGGAA | 0.341 |
| CAAAACCG | 0.116 |
| ATCCTTGA | 0.0411 |
| ACGGAATG | 0.167 |
| CCGGAACC | 0.363 |
| AATGTTCT | 0.0086 |
| AGTAACTA | 0.173 |
| AAGCTCCT | -0.237 |
| ACGGCTAA | 0.233 |
| ACCGGCAA | 0.222 |
| AGATCCGG | 0.263 |
| GATCGGAA | 0.279 |
| GCAGGAAC | -0.0354 |
| GGCTTAAC | -0.0348 |
| TAATTATA | 0.322 |
| GCCAGATA | -0.0238 |
| TATCCGCA | 0.293 |
| CTAGGAGA | -0.0687 |
| GGCTATCA | 0.131 |
| CGGGCTTA | 0.157 |
| CGGAAAAC | 0.349 |
| ATCCGTTA | 0.367 |
| CATTCGGC | 0.269 |
| ACTGCCTC | -0.229 |

| Sequence | PBM E-score |
| --- | --- |
| GAAGCCGA | 0.287 |
| AGCCGGGC | 0.172 |
| CCGCGGTC | 0.205 |
| CCGTGAGG | -0.119 |
| ATTTAATA | 0.313 |
| GGTCCGGA | 0.376 |
| AAGCGCTT | 0.306 |
| CATGCCAG | -0.161 |
| CACGTTCG | -0.203 |
| GGGTCTAC | -0.06 |
| TAATATTA | 0.381 |
| CTTCTGAC | -0.218 |
| CTAAATTA | 0.202 |
| GAAACGGA | 0.294 |
| ACGGGAAA | 0.159 |
| ATCCATAA | 0.168 |
| TCTCCGAA | 0.325 |
| GGGCGATA | -0.222 |
| CGGGCTAC | 0.00991 |
| ATTAAAAC | 0.286 |
| CGCCGAAG | 0.328 |
| ACCGGACA | 0.122 |
| GAAGCGTA | -0.0311 |
| CGCGGGAA | 0.311 |
| CACCCGTG | -0.169 |
